# Measurements from the supplement of paper PMC10849652.
# About 8,800 targets were measured; listed, in parts, are those with a hit and a random draw of the rest. About 0.5% of all pairs of compound and target were hits. Unmarked numbers belong to inactive results.
# Legend:
# Assay in all cases: log2 fold change, soluble protein after heating vs DMSO (PISA); higher = thermal stabilisation; K562 lysate, 10 uM; active = over 0.2 and 3.5 SD of the protein, either way, in both replicates (recomputed)
# vemurafenib = compound: CCCS(=O)(=O)Nc1ccc(F)c(C(=O)c2c[nH]c3ncc(-c4ccc(Cl)cc4)cc23)c1F [vemurafenib]
# How it was run: (§1)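 Quantification was by TMTpro 16plex LC-MS/MS with equalised channel sums, applied to the supernatant after 21,000xg for 90 min. Samples were crude K562 extract at 1 mg/mL protein in PBS pH 7.4 with 1 mM MgCl2, treated with 10 μM compound for 30 min, heated for 3 min across 48°C-58°C, pooled and brought to 0.5% NP-40 at 4°C. Values are log-two fold changes in thermal stability relative to solvent controls, from duplicates.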
# [1] = compound: CCCS(=O)(=O)Nc1ccc(F)c(C(=O)c2c[nH]c3ncc(Cl)cc23)c1F
# How it was run: as §1
# barasertib = compound: CCN(CCCOc1ccc2c(Nc3cc(CC(=O)Nc4cccc(F)c4)[nH]n3)ncnc2c1)CCOP(=O)(O)O [barasertib]
# How it was run: as §1
# [2] = compound: CC[C@@H]1C(=O)N(C)c2cnc(Nc3ccc(C(=O)NC4CCN(C)CC4)cc3OC)nc2N1C1CCCC1
# How it was run: as §1
# volasertib = compound: CC[C@@H]1C(=O)N(C)c2cnc(Nc3ccc(C(=O)N[C@H]4CC[C@H](N5CCN(CC6CC6)CC5)CC4)cc3OC)nc2N1C(C)C [volasertib]
# How it was run: as §1
# [3] = compound: CCn1c(C(=O)N(C2CC2)C2CC2)cc2c3c(ncn3C)c(Nc3cc(C)n(C)n3)nc21
# How it was run: as §1
# [4] = compound: CCn1cc(-c2ccnc3[nH]c(-c4cccc(CN(C)C)c4)cc23)c(-c2ccc(NC(=O)N(C)C)cc2)n1
# How it was run: as §1
# [5] = compound: CN1CCC(CNc2ccc3ncc(-c4cccc(OC(F)(F)F)c4)n3n2)CC1
# How it was run: as §1
# saracatinib = compound: CN1CCN(CCOc2cc(OC3CCOCC3)c3c(Nc4c(Cl)ccc5c4OCO5)ncnc3c2)CC1 [saracatinib]
# How it was run: as §1
# sotrastaurin = compound: CN1CCN(c2nc(C3=C(c4c[nH]c5ccccc45)C(=O)NC3=O)c3ccccc3n2)CC1 [sotrastaurin]
# How it was run: as §1
# Chain of UniProt P10398 (P10398 whole entry, looked up): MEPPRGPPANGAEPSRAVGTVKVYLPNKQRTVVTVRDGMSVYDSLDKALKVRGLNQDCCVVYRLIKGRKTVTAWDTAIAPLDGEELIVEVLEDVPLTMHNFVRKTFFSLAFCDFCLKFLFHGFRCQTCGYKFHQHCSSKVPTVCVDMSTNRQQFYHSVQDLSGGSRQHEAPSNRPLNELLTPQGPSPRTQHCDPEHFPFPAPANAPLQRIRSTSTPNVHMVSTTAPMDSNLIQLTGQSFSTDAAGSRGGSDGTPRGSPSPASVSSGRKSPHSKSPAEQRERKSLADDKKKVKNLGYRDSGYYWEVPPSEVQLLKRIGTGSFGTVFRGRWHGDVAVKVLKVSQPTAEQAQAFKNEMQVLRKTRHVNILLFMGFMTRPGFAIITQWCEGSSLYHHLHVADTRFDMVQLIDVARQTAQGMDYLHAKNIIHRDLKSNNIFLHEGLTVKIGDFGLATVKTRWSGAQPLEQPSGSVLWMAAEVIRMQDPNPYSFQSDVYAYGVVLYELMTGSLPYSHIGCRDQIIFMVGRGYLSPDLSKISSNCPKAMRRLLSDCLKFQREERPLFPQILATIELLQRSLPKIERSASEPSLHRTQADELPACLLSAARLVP
# Chain of UniProt P35611 (P35611 whole entry, looked up): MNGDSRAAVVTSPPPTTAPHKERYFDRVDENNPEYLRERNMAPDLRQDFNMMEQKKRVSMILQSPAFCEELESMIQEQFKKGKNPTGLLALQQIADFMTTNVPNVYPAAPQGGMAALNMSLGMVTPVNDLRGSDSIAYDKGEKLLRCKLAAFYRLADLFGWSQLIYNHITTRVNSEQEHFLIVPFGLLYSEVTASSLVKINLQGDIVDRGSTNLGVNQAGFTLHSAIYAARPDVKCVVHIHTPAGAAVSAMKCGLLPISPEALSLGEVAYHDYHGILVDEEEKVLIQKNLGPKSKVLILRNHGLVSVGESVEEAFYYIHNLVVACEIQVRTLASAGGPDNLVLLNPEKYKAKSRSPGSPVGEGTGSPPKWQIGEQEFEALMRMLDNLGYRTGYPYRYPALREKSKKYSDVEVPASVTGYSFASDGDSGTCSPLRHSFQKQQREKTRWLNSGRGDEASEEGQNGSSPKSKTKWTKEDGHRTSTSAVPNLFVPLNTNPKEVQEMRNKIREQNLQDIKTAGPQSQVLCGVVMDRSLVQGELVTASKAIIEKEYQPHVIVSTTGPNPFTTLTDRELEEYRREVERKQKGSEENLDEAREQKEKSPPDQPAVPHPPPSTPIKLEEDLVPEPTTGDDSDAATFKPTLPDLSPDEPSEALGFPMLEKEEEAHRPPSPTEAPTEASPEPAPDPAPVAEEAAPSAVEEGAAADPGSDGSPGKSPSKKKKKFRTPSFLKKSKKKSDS
# Chain of UniProt P40616 (P40616 whole entry, looked up): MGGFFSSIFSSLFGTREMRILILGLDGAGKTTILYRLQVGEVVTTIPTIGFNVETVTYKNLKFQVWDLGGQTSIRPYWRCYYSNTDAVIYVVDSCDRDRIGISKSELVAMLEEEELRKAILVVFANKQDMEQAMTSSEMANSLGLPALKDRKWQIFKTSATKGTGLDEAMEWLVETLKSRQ
# Chain of UniProt Q02252 (Q02252 whole entry, looked up): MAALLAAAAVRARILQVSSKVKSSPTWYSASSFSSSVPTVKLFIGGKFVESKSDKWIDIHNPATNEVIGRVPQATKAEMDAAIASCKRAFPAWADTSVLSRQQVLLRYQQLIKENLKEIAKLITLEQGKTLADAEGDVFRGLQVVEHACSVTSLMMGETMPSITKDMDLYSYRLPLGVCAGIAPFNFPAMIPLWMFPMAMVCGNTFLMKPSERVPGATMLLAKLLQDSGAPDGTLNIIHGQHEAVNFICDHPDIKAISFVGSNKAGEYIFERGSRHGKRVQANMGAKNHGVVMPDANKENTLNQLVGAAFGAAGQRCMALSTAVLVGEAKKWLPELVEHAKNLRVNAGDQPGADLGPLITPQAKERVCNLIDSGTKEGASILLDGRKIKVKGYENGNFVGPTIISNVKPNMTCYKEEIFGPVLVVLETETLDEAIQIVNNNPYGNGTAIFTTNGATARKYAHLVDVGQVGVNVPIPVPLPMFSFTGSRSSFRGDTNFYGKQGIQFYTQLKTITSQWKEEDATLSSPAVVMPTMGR
# Chain of UniProt Q9UH62 (Q9UH62 whole entry, looked up): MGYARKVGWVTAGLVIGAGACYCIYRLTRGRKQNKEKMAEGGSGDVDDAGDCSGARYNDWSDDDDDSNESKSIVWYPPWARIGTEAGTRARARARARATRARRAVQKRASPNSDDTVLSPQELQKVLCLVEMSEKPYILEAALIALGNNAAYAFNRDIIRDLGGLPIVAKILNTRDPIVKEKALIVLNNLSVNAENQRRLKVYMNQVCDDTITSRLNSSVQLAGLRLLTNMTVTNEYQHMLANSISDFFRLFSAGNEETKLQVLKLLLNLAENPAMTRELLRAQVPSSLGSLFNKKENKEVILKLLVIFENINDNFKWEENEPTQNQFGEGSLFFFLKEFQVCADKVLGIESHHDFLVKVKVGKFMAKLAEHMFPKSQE
# Chain of UniProt Q9BTT0 (Q9BTT0 whole entry, looked up): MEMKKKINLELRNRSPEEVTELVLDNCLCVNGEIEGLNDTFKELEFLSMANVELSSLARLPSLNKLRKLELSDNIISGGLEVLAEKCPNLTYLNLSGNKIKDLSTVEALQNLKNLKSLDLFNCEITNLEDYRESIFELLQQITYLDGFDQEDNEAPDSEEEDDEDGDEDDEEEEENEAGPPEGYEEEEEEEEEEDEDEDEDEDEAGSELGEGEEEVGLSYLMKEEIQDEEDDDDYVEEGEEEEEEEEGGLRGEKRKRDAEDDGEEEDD
# Chain of UniProt P07311 (P07311 whole entry, looked up): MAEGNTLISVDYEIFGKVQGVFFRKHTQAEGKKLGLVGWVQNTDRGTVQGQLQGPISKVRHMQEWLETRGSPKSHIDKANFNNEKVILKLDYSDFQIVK
# Chain of UniProt Q15067 (Q15067 whole entry, looked up): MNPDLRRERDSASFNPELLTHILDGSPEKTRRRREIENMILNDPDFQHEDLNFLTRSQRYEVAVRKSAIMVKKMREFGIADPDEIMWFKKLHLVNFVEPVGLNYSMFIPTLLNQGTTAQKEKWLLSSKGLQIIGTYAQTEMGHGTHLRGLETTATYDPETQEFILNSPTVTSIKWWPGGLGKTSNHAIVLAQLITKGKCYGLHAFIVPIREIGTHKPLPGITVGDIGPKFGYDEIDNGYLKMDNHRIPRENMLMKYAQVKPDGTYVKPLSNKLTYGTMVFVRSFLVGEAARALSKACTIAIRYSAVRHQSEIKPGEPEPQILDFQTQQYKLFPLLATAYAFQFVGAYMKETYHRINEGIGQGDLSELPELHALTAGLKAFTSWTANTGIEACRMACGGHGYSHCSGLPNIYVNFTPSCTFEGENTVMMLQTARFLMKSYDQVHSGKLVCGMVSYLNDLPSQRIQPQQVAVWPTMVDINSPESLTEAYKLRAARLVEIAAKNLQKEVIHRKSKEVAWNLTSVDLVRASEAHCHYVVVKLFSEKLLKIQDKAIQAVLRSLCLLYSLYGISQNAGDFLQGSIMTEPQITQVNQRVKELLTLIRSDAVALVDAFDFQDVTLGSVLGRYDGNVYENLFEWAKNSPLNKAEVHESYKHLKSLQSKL
# Chain of UniProt P28288 (P28288 whole entry, looked up): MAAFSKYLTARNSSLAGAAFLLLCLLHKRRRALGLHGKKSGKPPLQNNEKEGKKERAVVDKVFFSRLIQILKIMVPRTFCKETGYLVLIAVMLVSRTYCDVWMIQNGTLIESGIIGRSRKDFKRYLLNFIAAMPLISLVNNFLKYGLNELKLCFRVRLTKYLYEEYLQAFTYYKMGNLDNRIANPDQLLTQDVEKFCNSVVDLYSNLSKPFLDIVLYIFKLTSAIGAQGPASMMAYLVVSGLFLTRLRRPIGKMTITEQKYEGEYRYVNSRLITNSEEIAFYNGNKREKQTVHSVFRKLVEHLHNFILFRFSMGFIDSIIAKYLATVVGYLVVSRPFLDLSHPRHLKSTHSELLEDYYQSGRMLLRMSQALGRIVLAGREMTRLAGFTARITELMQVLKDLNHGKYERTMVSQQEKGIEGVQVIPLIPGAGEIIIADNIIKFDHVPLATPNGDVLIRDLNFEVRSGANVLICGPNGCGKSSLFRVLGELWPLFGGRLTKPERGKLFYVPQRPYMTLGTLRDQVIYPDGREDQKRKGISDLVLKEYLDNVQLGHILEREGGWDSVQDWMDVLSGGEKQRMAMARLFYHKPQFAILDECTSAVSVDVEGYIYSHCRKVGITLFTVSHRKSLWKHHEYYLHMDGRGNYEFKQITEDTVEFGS
# Chain of UniProt O60488 (O60488 whole entry, looked up): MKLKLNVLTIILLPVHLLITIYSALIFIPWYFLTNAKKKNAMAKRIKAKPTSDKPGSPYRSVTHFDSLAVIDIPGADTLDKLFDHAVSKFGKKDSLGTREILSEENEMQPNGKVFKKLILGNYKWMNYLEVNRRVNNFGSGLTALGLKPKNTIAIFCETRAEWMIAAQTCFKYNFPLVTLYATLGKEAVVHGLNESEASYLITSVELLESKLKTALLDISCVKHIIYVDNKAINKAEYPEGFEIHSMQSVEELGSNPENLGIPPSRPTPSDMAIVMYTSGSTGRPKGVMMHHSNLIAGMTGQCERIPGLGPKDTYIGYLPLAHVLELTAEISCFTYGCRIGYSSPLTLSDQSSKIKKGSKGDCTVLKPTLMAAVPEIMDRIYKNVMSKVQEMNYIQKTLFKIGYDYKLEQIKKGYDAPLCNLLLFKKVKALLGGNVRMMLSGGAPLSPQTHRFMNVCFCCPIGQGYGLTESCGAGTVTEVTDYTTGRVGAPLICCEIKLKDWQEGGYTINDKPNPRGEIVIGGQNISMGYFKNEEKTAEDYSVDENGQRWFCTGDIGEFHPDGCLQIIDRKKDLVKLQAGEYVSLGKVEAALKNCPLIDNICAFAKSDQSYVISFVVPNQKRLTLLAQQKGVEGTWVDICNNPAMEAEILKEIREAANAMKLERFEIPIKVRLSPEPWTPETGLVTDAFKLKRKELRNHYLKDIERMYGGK
Target,log2 fold change (vemurafenib),log2 fold change [1],log2 fold change (barasertib),log2 fold change [2],log2 fold change (volasertib),log2 fold change [3],log2 fold change [4],log2 fold change [5],log2 fold change (saracatinib),log2 fold change (sotrastaurin)
ALG8 (UniProt Q9BVK2),-0.038,-0.013,0,-0.084,0.034,0.045,-0.316 (active),0.001,0.005,0.038
ACYP1 (UniProt P07311),-0.038,-0.024,0.024,-0.005,0.032,0.006,0.284 (active),-0.082,0.003,-0.032
ANKRD52 (UniProt Q8NB46),-0.052,0.032,0.029,-0.019,0.097,0.063,0.061,-0.015,-0.022,-0.008
ARMCX5 (UniProt Q6P1M9),0,0.032,0.007,-0.034,-0.012,-0.027,-0.099,-0.03,0.043,
ARMCX3 (UniProt Q9UH62),-0.024,0.027,0.102,-0.033,-0.045,0.021,-0.01,-0.049,0.012,0.016
ACADS (UniProt P16219),0.023,0.017,0.006,-0.039,-0.016,-0.02,0.016,0.003,-0.026,-0.026
ANP32E (UniProt Q9BTT0),-0.012,0.004,-0.064,0.059,-0.001,-0.011,-0.058,0.024,0.028,-0.023
AIFM2 (UniProt Q9BRQ8),-0.19,0.091,-0.029,-0.018,-0.004,-0.089,-0.057,0.149,-0.062,0.036
AMDHD2 isoform 3 (UniProt Q9Y303),0.009,0.019,-0.021,0.003,0.015,-0.024,-0.031,0.005,-0.007,0.019
ACIN1 (UniProt E7EQT4),-0.057,0.026,-0.021,-0.011,0.045,0.048,-0.321,0.127,-0.016,0.047
ALDH18A1 (UniProt P54886),0.052,-0.006,0.033,-0.054,-0.033,0.036,0.009,-0.005,0.003,0.014
ARAF (UniProt P10398),0.411 (active),0.058,0.015,-0.069,-0.038,-0.015,0.042,0,0.005,0.002
AIP (UniProt O00170),-0.002,0.015,-0.004,0.017,-0.004,-0.022,0.514 (active),-0.019,-0.015,0.007
ABCA3 (UniProt Q99758),0.114,-0.044,0.057,-0.009,0.089,-0.163,-0.086,0.051,-0.05,0.031
ACSL4 (UniProt O60488),0.061,-0.007,-0.006,-0.029,-0.001,0.036,0.008,-0.02,0.047,0.043
AHCYL1 (UniProt O43865),0.018,0.021,-0.001,0.001,-0.073,-0.021,-0.055,-0.012,-0.021,0.006
ABCD3 (UniProt P28288),0.078,0.058,0.053,-0.077,-0.029,-0.07,-0.054,0.044,-0.071,0.073
AIMP1 isoform 2 (UniProt Q12904),0.001,0.018,0.015,-0.036,-0.057,0.025,-0.024,-0.081,0.023,-0.001
ALKBH4 (UniProt Q9NXW9),0.061,0.018,0.086,-0.133,-0.068,0.074,0.025,0,-0.019,0.036
ARHGEF1 (UniProt M0QZR4),0.014,0.004,0.023,-0.025,-0.041,0.014,-0.08,0.013,0.009,0.018
ACOX1 isoform 2 (UniProt Q15067),0.017,0.003,-0.029,0.015,0.053,-0.026,-0.038,0.1,-0.014,0.004
ARL8A (UniProt Q96BM9),-0.029,-0.26,-0.026,-0.001,-0.037,-0.03,0.558 (active),-0.199,0.03,0.022
ABHD17A isoform 2 (UniProt Q96GS6),-0.007,-0.08,0.007,0.036,0.012,0.022,0.001,0.013,-0.027,-0.05
ADD1 isoform 3 (UniProt P35611),-0.025,-0.002,-0.001,0.036,0.007,-0.002,-0.013,0.054,0.002,0
ARFGAP1 (UniProt Q8N6T3),0.063,-0.01,0.225,0.204,-0.02,0.171,0.001,0.029,0.056,-0.07
ACTBL2 (UniProt Q562R1),-0.097,0.089,-0.117,0.098,-0.166,0.105,0.417,-0.023,-0.108,0.049
ARL1 (UniProt P40616),0.046,0.007,-0.031,0.03,-0.066,-0.04,-0.101,-0.005,-0.005,0.042
ALDH6A1 (UniProt Q02252),0.055,0.027,0.043,-0.009,-0.025,0.015,-0.111,0.022,-0.324 (active),-0.082
ANP32A (UniProt P39687),-0.025,0.052,-0.007,-0.011,0.006,-0.008,-0.085,0.062,-0.033,-0.002
AKAP8 (UniProt O43823),0.006,0.044,0.056,-0.009,-0.03,-0.013,-0.056,0.044,0.075,0.008
